# ± gives the standard deviation of the averaged measurements. Over roughly 33,000 sequences, “E-score (dimensionless, -0.5 to 0.5)” has its median near -0.049; the highest 2% begin near 0.37. What follows is part of a selection rich in the highest values, with near analogues and random picks from the rest.
# Test system: T1, PmTbr T-box DNA-binding domain (GST fusion)
# T1 sequence: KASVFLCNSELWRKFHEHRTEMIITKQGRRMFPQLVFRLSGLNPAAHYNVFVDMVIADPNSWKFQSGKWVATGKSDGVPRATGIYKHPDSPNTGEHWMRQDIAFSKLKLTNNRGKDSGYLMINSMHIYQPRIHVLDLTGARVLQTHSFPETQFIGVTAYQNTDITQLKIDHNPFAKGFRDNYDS
# Assay: PBM E-score of 8-mer (E-score (dimensionless, -0.5 to 0.5)); Tbr is Tbrain of the sea star Patiria miniata (Pm) or the sea urchin Strongylocentrotus purpuratus (Sp); higher = stronger binding preference
# Settings: the construct has about 5 more residues each side
# Protocol: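 Universal protein-binding microarray (Agilent AMADID 016060, 60-bp probes with a 35-bp variable region) incubated with 200 nM GST-fused Patiria miniata Tbr T-box DNA-binding domain (residues 272-466) in PBS pH 7.5. Scored for every ungapped 8-mer (given with its reverse complement) by the Universal PBM Analysis Suite as E-score (modified Wilcoxon-Mann-Whitney enrichment, range -0.5 to 0.5; >0.45 counts as bound) and Z-score of median probe intensity. Two replicate arrays (datasets 1 and 2).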
row,Sequence,PBM E-score of 8-mer
1,CACACCGG,0.135 ± 0.057
2,GGTCACAC,0.4613 ± 0.0012
3,AGTGCGAC,0.37 ± 0.012
4,GGGTGACA,0.4543 ± 0.0023
5,CCGGTGTC,0.247 ± 0.0031
6,GCCGACCC,-0.256 ± 0.038
7,AATGACAC,0.355 ± 0.0044
8,CTCAGAGA,-0.262 ± 0.012
9,GCCTCACA,0.224 ± 0.031
10,AGGTTTGG,-0.19 ± 0.043
11,TCACCACA,0.204 ± 0.054
12,CTTTGCTC,-0.0392 ± 0.02
13,CTCCATTC,-0.243 ± 0.042
14,CGTGTGAC,0.4054 ± 0.0011
15,ACACCCGC,0.376 ± 0.011
16,CGCACCTC,0.46 ± 0.012
17,CGGCCAGA,-0.215 ± 0.011
18,AATAGGTA,-0.0644 ± 0.018
19,CGGCAAAA,-0.0622 ± 0.057
20,GACCTCGC,0.0974 ± 0.064
21,CAGCGTGA,0.266 ± 0.0088
22,GACACATC,0.372 ± 0.0069

row,Sequence,PBM E-score of 8-mer
1,ACTTGGAA,-0.1519 ± 0.00037
2,ATCGTCAC,0.403 ± 0.0068
3,GCCACCTA,0.336 ± 0.033
4,CAAGGTGA,0.406 ± 0.0091
5,CTTCGCGA,0.277 ± 0.011
6,CGCACTTA,0.293 ± 0.022
7,AGGAGAAA,-0.109 ± 0.19
8,GGTGTCAC,0.481 ± 0.0062
9,ACATCCGG,-0.0734 ± 0.061
10,GAAGTGCC,0.263 ± 0.019
11,AGTATAAT,-0.0999 ± 0.092
12,CGGCGCGA,0.317 ± 0.034
13,ACCACCTA,0.205 ± 0.0085
14,CGCACAAA,0.00904 ± 0.0019
15,ATGTGTTC,0.156 ± 0.025
16,ATAAGTGG,0.124 ± 0.042
17,CGGTCAAC,-0.0198 ± 0.048
18,CGTGGCAC,0.233 ± 0.052
19,AGAGGGTG,0.383 ± 0.011
20,AAGGTGAT,0.424 ± 0.021
21,AAAGTGTG,0.435 ± 0.012
22,AGGTGATC,0.219 ± 0.0025

row,Sequence,PBM E-score of 8-mer
1,GATCGCAC,0.42 ± 0.018
2,CTCGAGGC,-0.039 ± 0.098
3,CCCAAGTA,-0.0284 ± 0.033
4,CCGGCCCC,-0.24 ± 0.058
5,AATGGTCG,-0.249 ± 0.14
6,AGCTGTGA,0.404 ± 0.017
7,AGACCTAC,-0.292 ± 0.035
8,CGTTAACG,0.266 ± 0.015
9,CATCAGGG,-0.024 ± 0.045
10,CAACACCC,0.444 ± 0.015
11,TCTTGCCA,0.0678 ± 0.023
12,CACACCCG,0.426 ± 0.019
13,GCTGTTCA,0.0254 ± 0.024
14,CAGACAGC,0.0475 ± 0.042
15,ACCAACTA,-0.0247 ± 0.12
16,CCTAAAAC,-0.00751 ± 0.035
17,ACTCAGCA,-0.151 ± 0.053
18,AATGTGCG,0.27 ± 0.012
19,CGAATTCC,-0.164 ± 0.079
20,GATTCACA,0.38 ± 0.041
21,ACACTTTG,0.404 ± 0.014
22,ACGGTGAT,0.202 ± 0.0041

row,Sequence,PBM E-score of 8-mer
1,ATAACCAA,-0.112 ± 0.038
2,CAAACCCC,-0.155 ± 0.069
3,AACCTCCG,0.0421 ± 0.042
4,GTGTCGCA,0.415 ± 0.0083
5,ACCGTGTG,0.218 ± 0.0082
6,ACCTCAAC,-0.0545 ± 0.07
7,ACTGTCAG,0.129 ± 0.034
8,CAGTGTTC,-0.0572 ± 0.047
9,CTTTGCGA,0.0629 ± 0.022
10,TACACCTA,0.371 ± 0.026
11,CCGGCTGC,-0.125 ± 0.1
12,CGATGTCA,0.0984 ± 0.03
13,AACACGAT,0.291 ± 0.018
14,ATAGGTGA,0.345 ± 0.028
15,GGGCGCAA,0.0355 ± 0.036
16,ACGTGCGG,0.191 ± 0.05
17,AACACCGT,0.329 ± 0.0059
18,ATTGCTCG,-0.0286 ± 0.034
19,GCACATCC,0.136 ± 0.038
20,ATTACACC,0.349 ± 0.0023
21,AAACACCA,0.268 ± 0.0077
22,GTGACACA,0.416 ± 0.0096

row,Sequence,PBM E-score of 8-mer
1,AGAGTGAT,0.239 ± 0.0043
2,GGGCCCAA,-0.154 ± 0.022
3,GCCATTAC,-0.169 ± 0.06
4,CACATTGG,0.281 ± 0.053
5,ATCACCCC,0.289 ± 0.028
6,TACCTACA,-0.2971 ± 0.00036
7,GACACCTA,0.48906 ± 2.8e-05
8,CGTGCGAC,0.277 ± 0.018
9,GGGACACC,0.216 ± 0.077
10,ACAAGGTC,0.1572 ± 0.00086
11,GGCGTGAA,0.4668 ± 0.002
12,ATGAGCAG,-0.0322 ± 0.034
13,CCCGAGGG,-0.251 ± 0.11
14,AGCGTGAA,0.381 ± 0.004
15,CAGGCACC,-0.0396 ± 0.032
16,CTCTGTGC,-0.0888 ± 0.082
17,CGTTCACC,-0.0379 ± 0.073
18,AACACAGC,0.0601 ± 0.048
19,AGTTGGCG,0.229 ± 0.039
20,ATAAGGTC,-0.146 ± 0.021
21,CCTAATAG,-0.122 ± 0.052
